In the supplement of paper PMC6555819 one finds PBM binding z-score data, which are given here for 16 sequences.

Holding throughout (assay): PBM binding z-score (relative to random genomic background probes); higher = stronger binding; sequences stand for … in GC…GCGATTGACAGCGTAGAATGAAGG
Test [1] has as its system RARb homodimer (NR concentration 270 nM). The procedure, abridged:
(§1)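 Scanned fluorescence from custom Agilent 4×180K protein-binding microarrays was regression-normalized. Binding z-scores use random background probes as reference. Ligand-free nuclear receptor dimers were incubated on the arrays for 1 h and detected with antibodies against each partner (one per run).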

Test [2] concerns RARg:RXRa (NR concentration 270 nM, RXRa partner concentration 90 nM). The procedure, abridged:
as §1

The test system of test [3] is RARg homodimer (NR concentration 270 nM). The procedure, abridged: as §1
For test [4], the system named is RXRa DBDmut IVT, anti-RXR (DBD mutation: RXRa K156A/R161A, NR concentration 90 nM). The procedure, abridged: as §1
The test system of test [5] is RXRa homodimer (NR concentration 180 nM). The procedure, abridged: as §1
Test [6] relates to THRa:RXRa (NR concentration 90 nM, RXRa partner concentration 90 nM). The procedure, abridged: as §1
Test [7] has as its system THRa homodimer (NR concentration 90 nM). The procedure, abridged: as §1
In test [8] the test system is VDR:RXRa (NR concentration 270 nM, RXRa partner concentration 90 nM). The procedure, abridged:
as §1

Test [9] relates to VDR homodimer (NR concentration 270 nM). The procedure, abridged: as §1

Take ATCTCTAGGTAACAAAGTTCAGTGAATGCCGAAC: the PBM binding z-score in [1] worked out at 2.76; in [2], 2.04; in test [3] it was 1.99; in test [4], 0.878; in [5], 1.36; in [6], 1.56. Besides, the PBM binding z-score was 0.601 in [7], 3.18 in [8] and 2.02 in test [9].

With AGAACGAGGTTAAGATCAGGGAAACAGAATACAT, the PBM binding z-score in test [1] was 1.12; in [2], 2.15; in test [3] it was 1.62; in [4], 1.03; in test [5] it was 2.45; in [6] it was 2.36. Further, the PBM binding z-score in test [7] amounted to 0.55; in [8] it was 1.36; in test [9], 0.771.

As to TCTCGGAGGACACGAAAGGTTAGAGCTCGACATC, the PBM binding z-score in test [1] was determined as 2.16; in [2], 1.94; in [3], 2.3; in [4], 0.867; in test [5], 1.4; in [6], 2.41. Moreover, the figures for the PBM binding z-score in test [7], in [8] and in test [9] were 0.435, 0.803 and 0.0953, respectively.

For ATCTCAAGGTAAAAGTTCAGTGAATCCCGAGGAT, the PBM binding z-score in test [1] was 2.4; in [2], 2.29; in test [3] it was 1.96; in test [4] it was 0.614; in test [5], 2.21; in test [6] it was 1.94. In addition, the results for the PBM binding z-score in [7], in test [8] and in [9] were 0.529, 1.6 and 1.28, respectively.

In the case of CGAACTAGGTCATTGACAGGACAGTGAGTAGTAA, the PBM binding z-score in test [1] was 2.57; in test [2], 4.39; in test [3], 4.12; in test [4], 2.41; in test [5], 2.42; in [6], 2.81. The PBM binding z-score in test [7] amounted to 0.505; in test [8], 2.18; in [9], 0.794.

Turning to CAAACTAGGTCACAGAGGTGAAAGTCCGTGCGTA, the PBM binding z-score in test [1] was determined as 3.98; in test [2], 5.15; in [3], 5.24; in test [4], 1.76; in [5], 4.44; in [6], 3.9. Besides, the PBM binding z-score in test [7] was 2.28; in test [8], 5.99; in test [9] it was 2.6.

For CGAACGAGGGCATGAGTTGATAGCGAATGCCGAT, the PBM binding z-score was found to be 0.689 in test [1]; 1.25 in test [2]; 1.69 in test [3]; 2.41 in [4]; 1.09 in test [5]; 1.09 in test [6]. The PBM binding z-score in test [7] is -0.229; in [8], 1.21; in [9] it was 1.5.

Turning to ATCTAAAGGTCGAGGTGAGTATAGAGAAAGGGAA, the PBM binding z-score is 3.3 in test [1]; 4.54 in [2]; 4.69 in [3]; 1.33 in test [4]; 4.82 in test [5]; 3.09 in [6]. Also, the PBM binding z-score in test [7] was determined as 1.31; in test [8], 3.08; in test [9] it was 0.632.

In the case of AGAACGAGGGCACGCTGGGTTGATAGCAGAGTAG, the PBM binding z-score in test [1] was found to be 1.28; in test [2], 2.01; in test [3] it was 2.36; in test [4], 1.87; in test [5], 1.56; in test [6], 2.5. Besides, the PBM binding z-score in test [7] was found to be 0.224; in [8] it was 2.53; in test [9], 2.08.

With ATCTGTAGGTAACAAGTTCAGTGAAAGAGAGGAC, the PBM binding z-score in [1] was 2.16; in [2], 1.44; in test [3], 1.42; in test [4] it was 0.851; in test [5], 0.902; in test [6] it was 1.26. The PBM binding z-score in test [7] was determined as 0.755; in [8] it was 2; in [9] it was 2.46.

Turning to CCTAGTTGGTCAGGAGCTCACACACCGGATATGA, the PBM binding z-score was 0.161 in test [1]; 0.446 in test [2]; 0.601 in test [3]; -0.0483 in test [4]; 0.0648 in [5]; -0.298 in test [6]. The PBM binding z-score in [7] is -0.103; in [8] it was 0.0372; in test [9] it was 0.545.

AGACCGAGGGCACGCTGAGTTGATAGCAGAGTAG: the PBM binding z-score in test [1] is 1.33; in test [2], 2.22; in [3], 2.06; in test [4], 1.49; in [5], 1.31; in test [6] it was 1.77. Besides, the PBM binding z-score was -0.237 in [7], 2.21 in [8] and 1.75 in test [9].

For GCTTGCAGATCAAGGTTAAGAAAGACTAAGCTAA, the PBM binding z-score in test [1] is -0.0263; in test [2] it was 0.321; in [3], 0.141; in [4] it was -0.00088; in [5] it was 0.55; in test [6] it was 1.16. Further, the values for the PBM binding z-score in test [7], in test [8] and in [9] were -0.514, -0.0251 and -0.323, respectively.

For TCTTATAGGTAAACAGGTGAAAGTCCGTAAGTTA, the PBM binding z-score was 0.802 in test [1]; 0.615 in test [2]; 0.392 in [3]; 1.1 in [4]; 0.864 in [5]; 0.793 in test [6]. Further, the PBM binding z-score in test [7] came out at 0.397; in [8], 1.17; in [9], 0.462.

For the sequence CTCGAAAGGTCGTGCTCAGGTGCGTATACCAAAC, the PBM binding z-score in [1] came out at 2.4; in test [2], 4.1; in [3] it was 3.38; in [4] it was 2.27; in test [5], 4.39; in test [6], 2.69. The PBM binding z-score in test [7] amounted to 0.271; in [8] it was 3.57; in test [9], 1.45.

As to GCAGATAGGTAATACAAGGTGAAAGTCCGATTGT, the PBM binding z-score in [1] was 0.807; in test [2], 0.57; in test [3], 0.471; in test [4] it was -0.0602; in [5], 0.646; in test [6], 4.12. Also, the PBM binding z-score in [7] worked out at 0.853; in [8] it was 0.13; in [9] it was 0.0811.
